Screening results as filed in PubChem.
A selection: hits, their analogues and other compounds. The true share with any hit is near 4.8%.
Calb FLC: affects C. albicans growth with fluconazole. C. albicans CaCi-2 (fluconazole-resistant clinical isolate) + fluconazole, Alamar Blue growth, 48 h. growth inhibition, % (test concentration not listed). hit rate 0.57% among 300,000;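 active = growth inhibition above about 58% in most replicates, limit read from the data, passing the limit was not always enough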;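 also: all wells also contain fluconazole at 8 µg/ml as a sub-toxic cotreatment; 0% = median of DMSO wells and 100% = median of geldanamycin control wells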
CSC inhib: cancer stem cell inhibition | cancer stem cell-like cells viability, luminescence | inhibition, % at 7.5 µM | hit rate 1.1% among 300,000 | AID 2717; in the data active = inhibition above about 75%; tested in HMLE shEcad cells
Beta apoptosis: blocks beta cell apoptosis; INS-1E cytokine-induced death, ATP luminescence, 48 h; percent of positive-control rescue, neutral wells zero; AID 435005; hit rate 0.8% among 300,000; protection from apoptosis, % (test concentration not listed);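 active = Every replicate reaches about 75%, or at least half do and their mean reaches it too, limit read from the data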;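 also: 0% = cytokine-treated negative control wells and 100% = positive control rescue; higher means more ATP so stronger rescue from cytokine killing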
Mdm2 MdmX PPI: disrupts the human Mdm2-MdmX interaction; O15151+Q00987; AID 485346; hit rate 3% among 330,000; inhibition, % at 8 µM; SaOS-2 split-luciferase Mdm2/MdmX complementation, luminescence;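 active = inhibition of at least 50% at 8 µM in the primary screen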
Target sequence (O15151 whole entry, looked up): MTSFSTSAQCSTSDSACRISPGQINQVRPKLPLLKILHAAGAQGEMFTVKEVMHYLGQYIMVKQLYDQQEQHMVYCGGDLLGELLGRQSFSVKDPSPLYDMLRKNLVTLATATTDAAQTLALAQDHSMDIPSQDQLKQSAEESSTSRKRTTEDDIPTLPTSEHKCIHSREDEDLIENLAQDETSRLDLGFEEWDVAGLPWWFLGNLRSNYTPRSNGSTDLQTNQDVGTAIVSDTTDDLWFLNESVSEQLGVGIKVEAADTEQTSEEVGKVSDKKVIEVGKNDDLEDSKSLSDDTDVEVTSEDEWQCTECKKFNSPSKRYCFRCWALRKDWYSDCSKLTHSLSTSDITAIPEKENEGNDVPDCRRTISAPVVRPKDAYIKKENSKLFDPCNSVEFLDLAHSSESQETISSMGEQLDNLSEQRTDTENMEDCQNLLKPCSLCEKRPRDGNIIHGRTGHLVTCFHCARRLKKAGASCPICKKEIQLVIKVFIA
Target sequence (Q00987 whole entry, looked up): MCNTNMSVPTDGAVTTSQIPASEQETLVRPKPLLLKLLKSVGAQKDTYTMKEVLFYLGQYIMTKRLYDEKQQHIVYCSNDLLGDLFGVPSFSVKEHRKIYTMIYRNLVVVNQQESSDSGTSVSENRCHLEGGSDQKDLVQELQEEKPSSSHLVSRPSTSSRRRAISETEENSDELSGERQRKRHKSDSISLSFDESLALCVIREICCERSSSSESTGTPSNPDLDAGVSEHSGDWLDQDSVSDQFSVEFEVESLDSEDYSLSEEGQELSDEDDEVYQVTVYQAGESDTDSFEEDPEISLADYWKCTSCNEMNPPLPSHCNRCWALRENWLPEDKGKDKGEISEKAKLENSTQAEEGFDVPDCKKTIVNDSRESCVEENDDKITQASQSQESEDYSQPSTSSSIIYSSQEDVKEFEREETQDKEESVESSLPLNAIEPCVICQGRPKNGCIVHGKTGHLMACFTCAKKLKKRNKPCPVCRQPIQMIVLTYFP
MPTP inh: inhibitors of mitochondrial permeability transition pore. isolated mouse mitochondria, Ca2+ swelling absorbance, 30 min. inhibition, % at 10 µM. hit rate 1.4% among 360,000. AID 602449;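 active = inhibition of 50% or more, scaled per plate between neutral and stimulator controls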;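 also: 0% = DMSO wells given calcium and 100% = 1 mM EGTA wells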
MPTP counter: membrane potential counter-screen of mitochondrial pore inhibitors. inhibition, % at 10 µM. hit rate 78% among 5,000. isolated mitochondria, Rhodamine 123 fluorescence. shares compounds with MPTP inh; in the data active = inhibition above about 22%;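 also: 0% = DMSO vehicle and 100% = positive control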
MPTP abs DR: MPTP inhibition, dose response swelling confirmation; shares compounds with MPTP inh; isolated mitochondria swelling, absorbance; IC50, µM; hit rate 58% among 780; in the data active = IC50 below about 20 µM
MPTP cs DR: active in counter-screen for permeability transition pore inhibitors. isolated mitochondria counterscreen, fluorescence read-out. IC50, µM. hit rate 49% among 780. shares compounds with MPTP inh; in the data active = IC50 below about 80 µM
An asterisk follows results filed as active; i = inactive; · = no result given.

SMILES	Calb FLC	CSC inhib	Beta apoptosis	Mdm2 MdmX PPI	MPTP inh	MPTP counter	others
Cc1sc2nc(C3CC3)nc(SCC(=O)N3CCc4ccccc4C3)c2c1C	-7	21	-10	-2	5	·
CC(=O)CCc1ccc(OCC(O)CNCCOc2ccc(C)cc2)cc1 (stereo not given)	1	-9	0	-25	74*	-9	MPTP abs DR=i;MPTP cs DR=>80
Cc1csc2ncnc(N3CCN(C(=S)Nc4ccc(C(F)(F)F)cc4)CC3)c12	-7	22	1	25	91*	94*
O=C(NCCO)c1ccc(-c2ccc3nncn3c2)cc1	·	·	·	·	0	·
COc1ccc(NC(=S)NC(NC(=O)c2ccc(Cl)cc2Cl)C(Cl)(Cl)Cl)c([N+](=O)[O-])c1 (stereo not given)	-6	·	·	30	87*	54*
COc1ccccc1CC(=O)NNC(=O)c1ccco1	-3	·	-3	17	-2	·
CC(C)(C)c1ccc(CC(=O)N2CCC2(C)C(=O)NCc2cccc3ccccc23)cc1 (stereo not given)	·	·	·	·	1	·
O=C(NCc1cccnc1)c1cc(C2CCCCN2S(=O)(=O)c2cccs2)on1 (stereo not given)	·	·	·	·	-1	·
CCOC(=O)/C(=N\Nc1ccc(C(C)=O)cc1)c1csc(Nc2ccccc2)n1	-7	14	14	23	64*	-9	MPTP abs DR=i;MPTP cs DR=12*
COc1cc(NC(=S)NCCC(c2ccccc2)c2ccccc2)c(OC)cc1Cl	3	37	57	31	97*	81*
CCn1c(COc2ccc3c(c2)OCO3)nnc1SCC(=O)c1ccc(Cl)cc1	2	8	5	13	58*	79*
Cc1cccc(-c2nc(CSCC(=O)N3CCN(c4ccccn4)CC3)c(C)o2)c1	-9	17	-2	12	78*	63*
O=C(NCc1cccc(C(F)(F)F)c1)c1cc(Cl)cc(Cl)c1	-2	13	-3	2	100*	88*
COC(=O)CN1C(=O)COc2ccc(S(=O)(=O)N3CCCCC3)cc21	·	·	·	·	0	·
Cc1cc(C(=O)COC(=O)c2ccc(N)c([N+](=O)[O-])c2)c(C)n1-c1ccc2c(c1)OCO2	-10	9	21	13	14	·
Cc1nc2ccccc2c2oc(C(=O)NCc3ccc4c(c3)OCO4)cc12	8	-4	10	11	63*	31*
CC1(CCc2ccc3c(c2)OCO3)NCCc2c1[nH]c1ccccc21 (stereo not given)	-3	-11	-10	31	0	·
Cc1ccc2nc(N/C(=N/S(=O)(=O)c3ccc(F)cc3F)c3ccccc3)sc2c1	-2	29	7	-7	50*	69*
Cc1ccc2nc(SC(C(=O)Nc3ccc(F)cc3)c3ccccc3)[nH]c2c1 (stereo not given)	2	-10	5	36	77*	86*
CCN1C(=NCCOC)N[C@@H](c2ccccc2)[C@H](C(=O)OC)[C@H]1C	·	-16	-5	4	0	·
S=C(Nc1ccccc1)Nc1ccc(Br)cc1	-1	25	-1	14	95*	88*
O=C(Nc1ccc2c(c1)OCO2)c1cc(C2CCCCN2S(=O)(=O)c2ccccc2)on1 (stereo not given)	·	·	·	·	1	·
COc1ccccc1CNc1nc(NCCN2CCNC2=O)c2sccc2n1	·	·	·	·	-1	·
N#C/C(=C\c1ccc(O)c(O)c1)S(=O)(=O)c1ccccc1	0	8	0	-7	90*	70*
O=C(NCCc1ccccc1)Nc1cccc(Cl)c1	-1	-5	2	-14	97*	88*
CCCN(C)C1CN(Cc2cn(CCCC(=O)OC)nn2)S(=O)(=O)C1 (stereo not given)	·	·	·	·	0	·
O=C1NC[C@H](CC2CCCCC2)N(CCc2cccc3ccccc23)C1=O	·	·	·	·	0	·
COC(=O)c1cccc(NC(=S)Nc2cc(Cl)ccc2OC)c1	-2	-1	0	10	1	·
CC(=O)Nc1ccc(S(=O)(=O)NCCSc2ccccn2)cc1	0	3	·	-3	-1	·
C[C@H]1CN([C@@H](C)CO)S(=O)(=O)c2ccc(Br)cc2O[C@H]1CN(C)C(=O)Cc1ccncc1	·	·	·	·	0	·
